Experimental data from PubChem BioAssay (NCI).
This is part of a sample that, as a whole, favours compounds with a hit. Of some 83,000 tested, about 20% had one in any assay.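 Interpretation: 100, growth as untreated; towards 0, rising growth inhibition; 0, no net growth; 0 to -100, cell death. Compounds scoring below 10 were considered active.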 Active and inactive are the calls of the source.

Key:
Assay in all cases: NCI-60 one-dose screen, 48 h (100 = growth as untreated, 0 = no growth, -100 = all killed)
Details in all cases: 10 µM unless noted
[1] = test system: NCI-H23 lung
[2] = test system: NCI-H226 lung
[3] = test system: NCI-H322M lung
[4] = test system: NCI-H460 lung
[5] = test system: HOP-92 NSCLC
[6] = test system: NCI-H522 lung
[7] = test system: A549/ATCC NSCLC
[8] = test system: 786-0 renal
[9] = test system: COLO 205 colon
[10] = test system: DU-145 prostate
[11] = test system: K-562 leukemia
[12] = test system: MALME-3M melanoma
[13] = test system: MDA-MB-231 breast
[14] = test system: RXF 393 renal
[15] = test system: SF-268 CNS
[16] = test system: SF-295 CNS
[17] = test system: SF-539 CNS
[18] = test system: UACC-257 melanoma
[19] = test system: M14 melanoma

Measured: growth

COC(=O)c1cc2c(=O)[nH]cc3c2c(n1)CCC3
inactive: [1] 106% | [2] 112% | [3] 108% | [4] 101% | [5] 76.8% | [6] 102% | [7] 101% | [8] 101% | [9] 106% | [10] 116% | [11] 99.3% | [12] 99.3% | [13] 106% | [14] 100% | [15] 100% | [16] 112% | [17] 97.3% | [18] 102% | [19] 104%

C=C(C)[C@@H]1CC[C@]2(COCCC#N)CC[C@]3(C)[C@H](CC[C@@H]4[C@@](C)(CCCNCCC#N)[C@H](C(=C)C)CC[C@]43C)[C@@H]12
active: [4] 9.8% [100 µM] | [5] -14.6% [100 µM] | [6] -6.77% [100 µM] | [11] 7.57% [100 µM] | [12] -47.8% [100 µM] | [14] -11.8% [100 µM] | [17] -20% [100 µM]
inactive: [1] 29% [100 µM] | [2] 42.6% [100 µM] | [3] 72.2% [100 µM] | [7] 50.4% [100 µM] | [8] 16.1% [100 µM] | [9] 11.3% [100 µM] | [10] 46.4% [100 µM] | [13] 13.9% [100 µM] | [15] 53% [100 µM] | [16] 65.2% [100 µM] | [18] 27.6% [100 µM] | [19] 32.4% [100 µM]

C=C(C)[C@@H]1CC[C@]2(C(=O)O)CC[C@]3(C)[C@H](CC[C@@H]4[C@@]5(C)C/C(=C/c6ccco6)C(=O)C(C)(C)[C@@H]5CC[C@]43C)[C@@H]12
active: [1] -58.6% [100 µM] | [2] -37.5% [100 µM] | [3] -87.9% [100 µM] | [4] -55.6% [100 µM] | [5] -86.4% [100 µM] | [6] -72.7% [100 µM] | [7] -73.7% [100 µM] | [8] -60.4% [100 µM] | [9] -73.1% [100 µM] | [10] -35% [100 µM] | [11] 8.08% [100 µM] | [12] -82.3% [100 µM] | [13] -60.8% [100 µM] | [14] -98.2% [100 µM] | [15] -41.5% [100 µM] | [16] -82.8% [100 µM] | [17] -77.8% [100 µM] | [18] -64.1% [100 µM] | [19] -62.6% [100 µM]

Clc1ccc(/C=N/Nc2nc3ccccc3s2)c(Cl)c1
inactive: [1] 90.4% | [2] 100% | [3] 93.4% | [4] 41.8% | [5] 44.6% | [6] 97.2% | [7] 73.7% | [8] 90.7% | [9] 88.4% | [10] 97.9% | [11] 91% | [12] 79.6% | [14] 114% | [15] 85.4% | [16] 97.5% | [17] 100% | [18] 93.5% | [19] 121%

Cc1nc(-c2ccccc2)sc1CC#N
inactive: [1] 106% | [2] 93.1% | [3] 101% | [4] 103% | [5] 99.2% | [6] 94.6% | [7] 100% | [8] 104% | [9] 122% | [10] 116% | [11] 94.2% | [12] 128% | [13] 116% | [14] 118% | [15] 106% | [16] 101% | [17] 111% | [18] 123% | [19] 125%

C#CCNC(=O)CC[C@@H](C)[C@H]1CC[C@H]2[C@@H]3CC[C@@H]4CC(=O)CC[C@]4(C)[C@H]3CC[C@]12C
active: [1] -27.5% [100 µM] | [2] -63.7% [100 µM] | [3] -5.44% [100 µM] | [4] -55.5% [100 µM] | [5] -71.6% [100 µM] | [6] -63.8% [100 µM] | [7] 6.94% [100 µM] | [8] -71.9% [100 µM] | [9] -70.9% [100 µM] | [10] -38.1% [100 µM] | [11] 4.55% [100 µM] | [12] -82.2% [100 µM] | [13] -78% [100 µM] | [14] -76.1% [100 µM] | [15] -20.4% [100 µM] | [16] -51.3% [100 µM] | [17] -82.6% [100 µM] | [18] -0.129% [100 µM] | [19] -22.4% [100 µM]

COc1ccc(C2CC(c3ccc4ccccc4c3)=NN2c2nc(O)c(C3=c4cc(OC)ccc4=NC3=O)s2)cc1 (stereo unspecified)
active: [1] -29.8% | [2] -70.6% | [3] -17% | [4] -39.8% | [5] -67.7% | [6] -74.1% | [7] -72.4% | [8] -73.3% | [9] -73.3% | [10] 1.32% | [11] 0.0361% | [12] -61.7% | [13] -54.7% | [14] -66.3% | [15] -32.5% | [16] -59% | [17] -27.9% | [18] -52.5% | [19] -67.1%

COC(=O)[C@]12CCC(C)(C)C[C@H]1C1=CC[C@@H]3[C@@]4(C)C/C(=C/c5cccnc5)C(=O)C(C)(C)[C@@H]4CC[C@@]3(C)[C@]1(C)CC2
active: [1] -40.6% [100 µM] | [2] -51.7% [100 µM] | [3] -13.4% [100 µM] | [4] -39.3% [100 µM] | [5] -61.5% [100 µM] | [6] -72.9% [100 µM] | [7] 0.0781% [100 µM] | [8] -29.1% [100 µM] | [9] -46.2% [100 µM] | [10] 7.21% [100 µM] | [11] 5.39% [100 µM] | [12] -79.7% [100 µM] | [13] -55.7% [100 µM] | [14] -76.5% [100 µM] | [15] -5.3% [100 µM] | [16] -29.8% [100 µM] | [17] -76.6% [100 µM] | [18] -29.2% [100 µM] | [19] -49.8% [100 µM]

CCN(CC)CCCC(C)Nc1ccnc2cc(Cl)c(SCc3ccccc3)cc12 (stereo unspecified)
active: [1] -17.1% | [3] -28.9% | [5] -43.1% | [6] -69.6% | [7] -23.1% | [8] -93.3% | [9] -89.5% | [11] -51.1% | [12] -77.3% | [13] -78.5% | [14] -91.1% | [15] -66.3% | [16] -81.7% | [17] -89.5% | [18] -79.2% | [19] -88.2%
inactive: [2] 24.2% | [10] 25.4%

CC(C)[C@H]1COC(=O)N1[C@@H]1C(=O)N([C@@H](CCC(=O)N2CCN(C3CCCC3)CC2)C(=O)N[C@@H]2CCCc3ccccc32)[C@@H]1/C=C/c1cccc(Cl)c1
inactive: [1] 72.1% | [2] 88.9% | [3] 57.9% | [4] 46.2% | [5] 31.4% | [6] 75.5% | [7] 35.9% | [8] 54.9% | [9] 57.7% | [10] 65.3% | [11] 45.5% | [12] 82.3% | [13] 44.7% | [14] 50% | [15] 28.5% | [16] 54% | [17] 68.9% | [18] 20.5% | [19] 36.6%

COc1cc2c(O)n(CCCN3CCOCC3)c3c4cnc5cccc(c(=O)c3c2cc1OC)c54
inactive: [1] 33.3% | [2] 38.2% | [3] 47.2% | [5] 58.4% | [6] 16.9% | [7] 30.1% | [8] 19% | [9] 34.2% | [10] 18% | [11] 40.7% | [12] 67.4% | [13] 48.7% | [14] 30.4% | [15] 33.1% | [16] 17.1% | [17] 24.5% | [18] 44% | [19] 16.6%
active: [4] 9.15%

CCOC(=O)n1cc(C2=C(c3ccc(OC)c(OC)c3)COC2=O)c2ccccc21
active: [5] 5.33% | [6] -23.6% | [9] -60.7% | [10] -7.55% | [11] 9.56% | [14] -4.89% | [17] -15%
inactive: [1] 39.3% | [2] 55.5% | [3] 52% | [8] 23.5% | [12] 45% | [13] 13.5% | [15] 28.2% | [16] 16.2% | [18] 91.2%

O=C1COCCN1c1ccc(Nc2nc(Cl)nc(N3CCOCC3)n2)cc1
inactive: [1] 96.5% | [2] 87.5% | [3] 93.3% | [4] 108% | [5] 85.8% | [6] 68.2% | [7] 95.8% | [8] 104% | [9] 102% | [10] 102% | [11] 100% | [12] 96.3% | [13] 103% | [14] 92.4% | [15] 99.4% | [16] 94.4% | [17] 96.5% | [18] 98.2% | [19] 98.2%

CCN(CC)CCSC(=O)C(O)(c1ccccc1)C1CCCC1 (stereo unspecified)
inactive: [1] 99.4% | [2] 93.1% | [3] 118% | [4] 115% | [5] 77% | [6] 86.7% | [7] 85.2% | [8] 169% | [9] 144% | [10] 95.6% | [11] 96.4% | [12] 116% | [13] 97.9% | [14] 82.1% | [15] 91.3% | [16] 113% | [17] 110% | [18] 83.2% | [19] 128%
